# Inconclusive results are not listed. A call without a number means that no potency is given here. Activity calls are given as the source filed them. Unless noted, calls follow the shape of the dose curve; as a rule, active = well fitted curve in the direction sought with a large enough effect; inconclusive = small, poorly fitted or top-dose-only effect, or another doubt; inactive = no such curve, though single readings can be large; an effect the other way counts as inactive or inconclusive.
# How the values were obtained:
# [1] = target: Lysosomal acid glucosylceramidase (Homo sapiens) (UniProt P04062); assay: Glucocerebrosidase-p2 (AID 348; in the data active = potency below about 10 µM; also: potency is read from the fitted curve at half-maximal effect); conditions: purified GBA, blue fluorogenic substrate, 40 min
# Chain of Lysosomal acid glucosylceramidase (Homo sapiens) (P04062 whole entry, looked up): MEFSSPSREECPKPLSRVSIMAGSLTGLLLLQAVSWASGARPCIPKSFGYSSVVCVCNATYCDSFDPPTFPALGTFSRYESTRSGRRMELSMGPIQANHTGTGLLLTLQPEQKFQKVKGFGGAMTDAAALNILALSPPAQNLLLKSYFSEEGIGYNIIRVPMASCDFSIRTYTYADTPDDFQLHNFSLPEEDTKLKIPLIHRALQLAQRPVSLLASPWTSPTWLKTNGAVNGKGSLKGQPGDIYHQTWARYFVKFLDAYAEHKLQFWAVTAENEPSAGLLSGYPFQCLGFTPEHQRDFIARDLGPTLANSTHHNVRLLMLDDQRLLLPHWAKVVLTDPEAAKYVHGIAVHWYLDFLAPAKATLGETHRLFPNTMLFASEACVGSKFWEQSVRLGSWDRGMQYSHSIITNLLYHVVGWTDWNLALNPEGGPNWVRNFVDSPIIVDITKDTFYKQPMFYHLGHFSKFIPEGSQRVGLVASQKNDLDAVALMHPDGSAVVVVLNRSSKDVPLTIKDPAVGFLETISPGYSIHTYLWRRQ
# Procedure, shortened: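 Normal human glucocerebrosidase (0.2 nM) with blue fluorogenic substrate (80 uM final) in citrate/phosphate pH 5.9 with 10mM sodium taurocholate, 0.01% tween-20; 40 min RT, NaOH/glycine stop; fluorescence Ex 365/Em 440; AC50 from a titration from 0.6 nM upwards.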
# [2] = target: Cytochrome P450 1A2 (Homo sapiens) (UniProt P05177); assay: p450-cyp1a2 (AID 410; calls by dose curve; also: potency is read from the fitted curve at half-maximal effect); conditions: recombinant CYP1A2, luciferin-ME demethylation, luminescence; series mostly up to 57 µM
# Chain of Cytochrome P450 1A2 (Homo sapiens) (P05177 whole entry, looked up): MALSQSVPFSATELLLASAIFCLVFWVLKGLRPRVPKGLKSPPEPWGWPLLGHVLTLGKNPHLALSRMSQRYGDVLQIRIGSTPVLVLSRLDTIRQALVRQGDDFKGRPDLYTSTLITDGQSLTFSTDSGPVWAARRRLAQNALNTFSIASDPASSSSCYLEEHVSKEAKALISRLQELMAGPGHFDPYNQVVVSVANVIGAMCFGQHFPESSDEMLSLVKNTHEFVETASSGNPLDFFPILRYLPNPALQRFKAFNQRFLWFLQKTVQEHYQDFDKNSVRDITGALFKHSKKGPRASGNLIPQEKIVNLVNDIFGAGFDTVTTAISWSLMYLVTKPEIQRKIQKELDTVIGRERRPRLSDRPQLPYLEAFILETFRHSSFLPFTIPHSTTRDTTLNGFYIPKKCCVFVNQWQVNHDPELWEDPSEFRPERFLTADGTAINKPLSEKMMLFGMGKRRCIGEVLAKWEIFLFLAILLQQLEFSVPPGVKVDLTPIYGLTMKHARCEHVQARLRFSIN
# Procedure, shortened: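 Luminescent demethylation readout: Luciferin-ME (100uM, equal to Km) turned over by 20nM CYP1A2 for 60 min at room temperature after NADPH regeneration addition, following 10 min compound preincubation. Normalization used 57 uM furafylline as full inhibition.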
# [3] = target: Glucocorticoid receptor (Homo sapiens) (UniProt P04150); assay: GR-GFP Redistribution (AID 450;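 active = compounds whose dose series gives a full or clear partial fitted curve of increased nuclear translocation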; also: potency is read from the fitted curve at half-maximal effect); conditions: U2OS GR-GFP nuclear translocation, laser cytometry, 2 h
# [4] = target: Glucocorticoid receptor (Homo sapiens) (UniProt P04150); assay: GR-EFC Redistribution (AID 451; calls by dose curve; also: potency is read from the fitted curve at half-maximal effect); conditions: CHO-K1 GR-EFC translocation, beta-gal luminescence, 2 h
# Procedure, shortened: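 CHO-K1 cells expressing nuclear EA and GR-ED fragments of b-gal; compounds titrated up to 46 uM final, 2 h at 37 C. GR nuclear translocation read as complemented b-gal luminescence after 1 h RT detection.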
# [5] = target: Mitogen-activated protein kinase 10 (Mus musculus) (UniProt Q61831); assay: JNK3 AlphaScreen Assay (AID 530; active = well fitted curve in either direction with a large enough effect, not every such curve was filed as active;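 also: kinase came from lysate of stimulated human HepG2 cells; signal reports phosphorylation of biotinylated GST-cJun 1-79 at Ser73 with 10 µM ATP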); conditions: JNK3 lysate, c-Jun phosphorylation; series mostly up to 57.1 µM
# Procedure, shortened: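 Activity was read by AlphaScreen after JNK3-containing HepG2 lysate (cytokine pre-activated) phosphorylated biotinylated GST-cJun with 10 uM ATP at room temperature. Phospho-Ser73 cJun antibody with Protein-A acceptor beads provided detection.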
# [6] = target: Dual specificity protein kinase CLK4 (Homo sapiens) (UniProt Q9HAZ1); assay: qHTS Assay for Inhibitors of CDC-like Kinase 4 (Kinase-Glo Assay) (AID 1770); conditions: recombinant Clk4, Kinase-Glo ATP depletion luminescence; series mostly up to 66.7 µM; also: nearly all actives have a fitted effect of over 65% in size
# Chain of Dual specificity protein kinase CLK4 (Homo sapiens) (Q9HAZ1 whole entry, looked up): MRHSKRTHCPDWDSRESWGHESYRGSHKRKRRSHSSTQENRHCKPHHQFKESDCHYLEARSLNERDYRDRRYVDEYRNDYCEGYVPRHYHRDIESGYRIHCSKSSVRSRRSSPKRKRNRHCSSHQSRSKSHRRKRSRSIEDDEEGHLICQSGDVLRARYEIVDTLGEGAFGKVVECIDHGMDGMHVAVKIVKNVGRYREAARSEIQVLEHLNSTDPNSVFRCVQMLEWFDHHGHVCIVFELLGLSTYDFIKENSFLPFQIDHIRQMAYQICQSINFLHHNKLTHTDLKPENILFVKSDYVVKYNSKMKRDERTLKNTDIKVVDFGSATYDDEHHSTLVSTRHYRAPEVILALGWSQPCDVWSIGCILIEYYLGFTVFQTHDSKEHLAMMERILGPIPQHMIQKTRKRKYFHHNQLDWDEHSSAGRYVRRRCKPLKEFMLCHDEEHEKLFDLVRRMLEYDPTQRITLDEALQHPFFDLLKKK
# Procedure, shortened: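 Recombinant human Clk4 (25 nM) phosphorylated RS repeat peptide (100 uM) with 1 uM ATP in Tris pH 7.5/MgCl2/EGTA/DTT/Triton buffer for 4.5 h at room temperature. Residual ATP was quantified by Kinase-Glo luciferase luminescence.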
# [7] = target: Dual specificity protein kinase CLK4 (Homo sapiens) (UniProt Q9HAZ1); assay: qHTS Assay for Inhibitors of CDC-like Kinase 4 (ADP-Glo Assay) (AID 1771); conditions: recombinant CLK4, ADP-Glo luminescence; series mostly up to 80 µM; also: nearly all actives have a fitted effect of over 70% in size
# Procedure, shortened: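 ADP production was read by ADP-Glo luminescence after residual ATP depletion, following 1 h room-temperature reaction of 25 nM Clk4, 1 uM ATP and 100 uM RS peptide with MgCl2, EGTA, DTT and Triton X-100.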
# [8] = target: Dual specificity protein kinase CLK4 (Homo sapiens) (UniProt Q9HAZ1); assay: qHTS Assay for Inhibitors of CDC-like Kinase 4 (ADP-FP Assay) (AID 1795); conditions: Transcreener ADP fluorescence polarization; series mostly up to 50 µM; also: nearly all actives have a fitted effect of over 60% in size
# Procedure, shortened: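 Recombinant human Clk4 (6.25 nM) phosphorylated RS repeat peptide (100 uM) with 1 uM ATP in Tris pH 7.5/MgCl2/EGTA/DTT/Triton buffer for one hour. ADP was quantified by Transcreener competitive fluorescence polarization against an ADP calibration curve.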
# [9] = target: Ubiquitin carboxyl-terminal hydrolase 1 (Homo sapiens) (UniProt O94782); assay: Inhibitors of USP1/UAF1: Pilot qHTS (AID 504865); conditions: purified USP1/UAF1, Ub-rhodamine cleavage fluorescence; series mostly up to 54.9 µM; also: nearly all actives have a fitted effect of over 35% in size; also: potency is read from the fitted curve at half-maximal effect;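 as to activity change, negative = inhibition: rhodamine fluorescence freed from ubiquitin-rhodamine substrate followed over time; top concentration of the series differs between compounds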
# Chain of Ubiquitin carboxyl-terminal hydrolase 1 (Homo sapiens) (O94782 whole entry, looked up): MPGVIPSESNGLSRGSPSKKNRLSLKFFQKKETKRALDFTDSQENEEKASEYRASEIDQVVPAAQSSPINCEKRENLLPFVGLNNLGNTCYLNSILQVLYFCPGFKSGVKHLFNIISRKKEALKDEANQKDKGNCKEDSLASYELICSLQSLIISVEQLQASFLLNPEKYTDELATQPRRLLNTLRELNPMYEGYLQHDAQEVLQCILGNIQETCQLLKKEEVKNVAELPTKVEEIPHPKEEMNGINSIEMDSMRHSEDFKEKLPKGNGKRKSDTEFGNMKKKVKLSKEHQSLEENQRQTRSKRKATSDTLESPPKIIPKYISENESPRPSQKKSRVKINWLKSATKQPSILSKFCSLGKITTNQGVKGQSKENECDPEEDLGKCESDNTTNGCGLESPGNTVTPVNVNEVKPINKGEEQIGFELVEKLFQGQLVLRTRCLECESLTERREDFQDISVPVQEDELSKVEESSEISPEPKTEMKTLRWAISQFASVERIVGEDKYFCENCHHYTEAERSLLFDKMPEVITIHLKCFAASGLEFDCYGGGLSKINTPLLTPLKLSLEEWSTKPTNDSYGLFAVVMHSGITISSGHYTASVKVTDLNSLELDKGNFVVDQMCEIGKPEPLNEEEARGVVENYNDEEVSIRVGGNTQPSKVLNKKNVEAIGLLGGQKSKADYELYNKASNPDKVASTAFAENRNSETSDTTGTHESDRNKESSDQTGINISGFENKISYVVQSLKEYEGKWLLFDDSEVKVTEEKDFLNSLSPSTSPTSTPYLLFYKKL
# Procedure, shortened: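 USP1/UAF1 complex (1nM) preincubated with compound 15 min at room temperature, then Ub-Rho substrate (150nM final) added. Fluorescence read kinetically at 480/540 nm, 6 reads every 60 seconds. Buffer: 50mM HEPES pH 7.8, 0.5mM EDTA, 0.1 mg/ml BSA, 1mM TCEP, 0.01% Tween-20.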
# [10] = Primary qHTS for small molecule stabilizers of the endoplasmic reticulum resident proteome: Secreted ER Calcium Modulated Protein (SERCaMP) assay (AID 1508630); conditions: SH-SY5Y GLuc-SERCaMP (Gaussia luciferase released on ER calcium loss) secretion, thapsigargin, luminescence; series mostly up to 38.4 µM
# Procedure, shortened: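 The SH-SY5Y reporter protocol was run at 3 concentrations up to 38.3 uM (primary) or 11 concentrations (follow-up): 16 h compound, 100 nM thapsigargin for 4 h, then extracellular luciferase luminescence.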
# [11] = target: Rap guanine nucleotide exchange factor 3 (Homo sapiens) (UniProt O95398); assay: Confirmatory qHTS for antagonist of cAMP-regulated guanine nucleotide exchange factor 3 (EPAC1) (AID 1645880); conditions: EPAC1 Rap1B-BODIPY-GDP exchange, fluorescence; series mostly up to 115 µM; also: nearly all actives have a fitted effect of over 55% in size
# Chain of Rap guanine nucleotide exchange factor 3 (Homo sapiens) (O95398 whole entry, looked up): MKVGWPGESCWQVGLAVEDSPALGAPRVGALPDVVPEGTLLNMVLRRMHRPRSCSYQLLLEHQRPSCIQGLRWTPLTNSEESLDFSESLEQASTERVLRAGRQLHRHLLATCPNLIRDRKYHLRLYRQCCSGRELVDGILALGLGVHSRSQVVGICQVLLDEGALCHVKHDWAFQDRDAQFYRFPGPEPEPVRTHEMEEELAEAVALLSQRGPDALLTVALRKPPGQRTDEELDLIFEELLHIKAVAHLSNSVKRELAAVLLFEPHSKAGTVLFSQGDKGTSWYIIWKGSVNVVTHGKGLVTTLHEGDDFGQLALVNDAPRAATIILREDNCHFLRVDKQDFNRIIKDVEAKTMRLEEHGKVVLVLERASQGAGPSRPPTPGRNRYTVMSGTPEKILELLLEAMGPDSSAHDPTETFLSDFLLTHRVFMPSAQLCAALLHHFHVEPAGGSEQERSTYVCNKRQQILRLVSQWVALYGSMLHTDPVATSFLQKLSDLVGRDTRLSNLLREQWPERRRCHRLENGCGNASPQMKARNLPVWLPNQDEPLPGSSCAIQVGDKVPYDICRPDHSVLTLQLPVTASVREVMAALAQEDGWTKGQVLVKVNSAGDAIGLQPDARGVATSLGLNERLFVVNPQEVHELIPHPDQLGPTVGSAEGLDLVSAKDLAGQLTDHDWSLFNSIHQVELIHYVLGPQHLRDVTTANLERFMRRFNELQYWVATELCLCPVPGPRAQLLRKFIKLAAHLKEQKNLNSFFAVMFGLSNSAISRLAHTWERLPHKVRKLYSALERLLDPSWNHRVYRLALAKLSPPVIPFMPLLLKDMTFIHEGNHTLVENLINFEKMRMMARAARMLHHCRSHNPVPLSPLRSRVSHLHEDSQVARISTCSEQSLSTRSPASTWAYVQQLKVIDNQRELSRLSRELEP
# Procedure, shortened: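 Released BODIPY-GDP fluoresces less than Rap1-bound BODIPY-GDP; the signal is followed at 480/540 nm at 5-min intervals over 30 min, after 5 min at room temperature. Reactions contain 100 nM EPAC1, 250 nM RAP1B-BODIPY-GDP and 50 uM GDP; results are normalized to ATA and DMSO.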
# [12] = target: Rap guanine nucleotide exchange factor 3 (Homo sapiens) (UniProt O95398); assay: Confirmatory qHTS for agonist of cAMP-regulated guanine nucleotide exchange factor 3 (EPAC1) (AID 1645881); conditions: EPAC1 Rap1B BODIPY-GDP exchange fluorescence; series mostly up to 154 µM; also: nearly all actives have a fitted effect of over 75% in size; also: potency is read from the fitted curve at half-maximal effect;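 as to activation: EPAC1 catalysed release of BODIPY-GDP from Rap1B seen as fluorescence loss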
# [13] = target: Rap guanine nucleotide exchange factor 4 (Homo sapiens) (UniProt Q8WZA2); assay: Confirmatory qHTS for agonist of cAMP-regulated guanine nucleotide exchange factor 4 (EPAC2) (AID 1645884); conditions: EPAC2 GEF activity, Rap1B-BODIPY-GDP fluorescence; series mostly up to 154 µM;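 also: nucleotide exchange releases bodipy-GDP from Rap1 and this lowers its fluorescence; nearly all actives have a fitted effect of over 65% in size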; also: potency is read from the fitted curve at half-maximal effect
# Chain of Rap guanine nucleotide exchange factor 4 (Homo sapiens) (Q8WZA2 whole entry, looked up): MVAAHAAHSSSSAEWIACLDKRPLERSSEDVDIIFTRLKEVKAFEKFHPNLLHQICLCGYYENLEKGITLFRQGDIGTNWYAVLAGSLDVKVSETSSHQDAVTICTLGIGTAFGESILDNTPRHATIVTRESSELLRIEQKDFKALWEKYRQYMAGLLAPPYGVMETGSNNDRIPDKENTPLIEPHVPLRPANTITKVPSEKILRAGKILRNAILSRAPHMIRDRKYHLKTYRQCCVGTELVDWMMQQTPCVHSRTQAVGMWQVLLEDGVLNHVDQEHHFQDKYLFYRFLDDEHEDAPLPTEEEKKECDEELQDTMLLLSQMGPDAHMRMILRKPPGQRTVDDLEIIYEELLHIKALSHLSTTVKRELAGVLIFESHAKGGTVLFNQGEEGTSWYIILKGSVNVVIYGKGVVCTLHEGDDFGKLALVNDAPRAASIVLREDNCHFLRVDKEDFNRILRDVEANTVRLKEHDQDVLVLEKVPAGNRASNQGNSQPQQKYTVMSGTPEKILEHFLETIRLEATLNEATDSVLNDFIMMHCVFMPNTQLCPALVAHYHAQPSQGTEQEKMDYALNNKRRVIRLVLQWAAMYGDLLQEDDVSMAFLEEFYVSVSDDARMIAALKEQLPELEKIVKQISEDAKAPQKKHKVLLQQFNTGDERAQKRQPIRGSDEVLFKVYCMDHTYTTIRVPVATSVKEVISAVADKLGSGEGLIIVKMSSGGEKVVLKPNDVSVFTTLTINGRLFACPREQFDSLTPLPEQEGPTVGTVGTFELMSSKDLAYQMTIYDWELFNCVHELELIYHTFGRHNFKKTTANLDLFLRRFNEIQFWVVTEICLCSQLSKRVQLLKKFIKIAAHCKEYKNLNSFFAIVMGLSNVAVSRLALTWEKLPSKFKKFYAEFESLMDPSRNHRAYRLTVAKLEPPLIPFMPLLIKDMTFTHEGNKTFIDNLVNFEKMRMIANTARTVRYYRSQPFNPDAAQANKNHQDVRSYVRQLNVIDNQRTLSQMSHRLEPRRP
# [14] = target: Rap guanine nucleotide exchange factor 4 (Homo sapiens) (UniProt Q8WZA2); assay: Confirmatory qHTS for antagonist of cAMP-regulated guanine nucleotide exchange factor 4 (EPAC2) (AID 1645885); conditions: EPAC2 Rap1B-BODIPY-GDP exchange fluorescence, biochemical; series mostly up to 114 µM; also: nearly all actives have a fitted effect of over 25% in size
# [15] = AP1 Signaling Pathway (AID 357; active = well fitted curve in either direction with a large enough effect, not every such curve was filed as active;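 also: ME-180 reporter cells stimulated with EGF at its EC50 level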); conditions: ME-180 AP-1-bla reporter, EGF-induced, beta-lactamase ratio, 5 h; at 7.69 µM (top of the series) unless noted
# Procedure, shortened: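 Modulation of EGF-driven AP-1 transcription was assessed with a beta-lactamase reporter in ME-180 cells. Compound and EC50 EGF were co-incubated 5 hours at 37 °C before 2.5-hour CCF4 loading at room temperature and dual-emission reading.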
# [16] = NFAT Signaling Pathway (AID 444; active = well fitted curve in either direction with a large enough effect, not every such curve was filed as active;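 also: carbachol stimulus at about its EC50 of 1 µM final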); conditions: Jurkat NFAT-bla M1, carbachol, beta-lactamase ratio, 5 h; at 7.69 µM (top of the series) unless noted
# Procedure, shortened: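 Jurkat cells with NFAT-driven β-lactamase reporter and co-expressed M1 receptor, stimulated with carbachol (final 1 uM, ~EC50), compound titration, 5 h at 37 °C. CCF4 loaded 1 h at RT; 460/530 nm ratio gave %activity and AC50.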
# [17] = Stat Signaling Pathway (AID 446; active = well fitted curve in either direction with a large enough effect, not every such curve was filed as active;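 also: ME-180 cervical cancer cells given 40 pM IL-6 alongside compound; SIE-controlled beta-lactamase reporter measured as 460/530 nm FRET emission ratio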); conditions: ME-180 (cervical carcinoma) SIE beta-lactamase reporter, IL-6 stimulated, 5 h; at 7.69 µM (top of the series) unless noted
# Procedure, shortened: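 Emission at 460 and 530 nm (excitation 405 nm) reports SIE-controlled beta-lactamase in ME-180 cells. Cells received compound with 40 pM IL-6 for 5 hrs at 37 C; data scaled between 300 pM IL-6 and 125 nM JAK-inhibitor controls.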
# [18] = target: 3',5'-cyclic-AMP phosphodiesterase 4B (Homo sapiens) (UniProt Q07343); assay: qHTS Assay for Inhibitors of PDE-IV (AID 607; active = well fitted activation curve with a large enough effect in the main read-out, with a control signal flat, not every such curve was filed as active); conditions: HEK293 ACTOne CNG channel cells, membrane potential fluorescence; series mostly up to 22.9 µM
# Chain of 3',5'-cyclic-AMP phosphodiesterase 4B (Homo sapiens) (Q07343 whole entry, looked up): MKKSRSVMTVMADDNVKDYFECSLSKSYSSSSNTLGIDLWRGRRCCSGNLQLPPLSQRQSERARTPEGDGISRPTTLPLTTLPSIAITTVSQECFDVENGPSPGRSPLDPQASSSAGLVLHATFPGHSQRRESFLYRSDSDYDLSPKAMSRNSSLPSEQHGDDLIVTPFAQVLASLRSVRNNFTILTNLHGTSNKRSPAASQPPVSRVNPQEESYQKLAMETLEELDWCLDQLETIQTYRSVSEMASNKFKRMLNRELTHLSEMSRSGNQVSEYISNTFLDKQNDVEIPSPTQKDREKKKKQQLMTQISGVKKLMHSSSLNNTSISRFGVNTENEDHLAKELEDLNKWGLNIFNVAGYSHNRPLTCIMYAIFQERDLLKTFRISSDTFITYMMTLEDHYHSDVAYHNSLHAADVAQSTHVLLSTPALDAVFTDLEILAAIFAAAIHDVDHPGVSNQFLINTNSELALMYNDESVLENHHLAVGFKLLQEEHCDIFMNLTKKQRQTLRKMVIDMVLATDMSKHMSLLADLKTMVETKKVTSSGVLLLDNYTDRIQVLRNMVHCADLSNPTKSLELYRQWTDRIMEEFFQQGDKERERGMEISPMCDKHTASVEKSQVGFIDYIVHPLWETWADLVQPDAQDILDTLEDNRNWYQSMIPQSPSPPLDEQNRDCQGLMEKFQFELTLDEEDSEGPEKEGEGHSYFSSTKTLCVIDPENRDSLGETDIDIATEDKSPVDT
# Procedure, shortened: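 The readout is membrane depolarisation from a cAMP-sensing CNG channel, detected with a potential dye at ex 535/em 590. Cells were HEK293-derived (endogenous PDE-IV) at 1000 cells/well, titrated up to 22.9 uM final.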
# [19] = target: Cytochrome P450 3A4 (Homo sapiens) (UniProt P08684); assay: qHTS Assay for Activators of Cytochrome P450 3A4 (AID 885); conditions: recombinant CYP3A4, Luciferin-PPXE luminescence, 60 min; series mostly up to 57.1 µM; also: nearly all actives have a fitted effect of over 65% in size
# Procedure, shortened: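 Activators are scored by enhanced luminescence from CYP3A4 conversion of luciferin-PPXE (25uM, equal to KM) to luciferin, after 60 min at RT with an NADPH-regenerating system.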
# [20] = qHTS Assay for Lipid Storage Modulators (AID 1519; calls by dose curve); conditions: Drosophila S3 cells, BODIPY lipid droplet/cell ratio, laser cytometry, cells loaded with oleic acid; for activity change, negative = inhibition: at 57.5 µM (top of the series)
# Procedure, shortened: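 Cells seeded at 5,000 per well were treated with compounds over a concentration series and loaded with oleic acid (400 uM, as added). Lipid droplet fluorescence (488 nm excitation, 500-530 nm channel) was read by laser-scanning cytometry and normalized to 20 uM Triacsin C.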
# [21] = measured here: cell count channel max response
# [22] = measured here: lipid channel max response
compound,measurement,setting,value
COc1ccc(-n2c(=O)c(-c3ccc(Cl)cc3)nc3cnc(N(C)C)nc32)cc1,Potency,[1],> 11.4 µM (inactive)
same,Potency,[2],10 µM (active)
same,Potency,[3],> 9.22 µM (inactive)
same,Potency,[4],> 46 µM (inactive)
same,Potency,[5],inactive
same,Potency,[6],inactive
same,Potency,[7],inactive
same,Potency,[8],inactive
same,Potency,[9],inactive
same,outcome,[10],inactive
same,Potency,[11],inactive
same,Potency,[12],inactive
same,Potency,[13],inactive
same,Potency,[14],inactive
COc1cccc(Nc2ncc3nc(-c4cc(F)cc(F)c4)c(=O)n(C4CC4)c3n2)c1,Potency,[1],> 11.4 µM (inactive)
same,"activity change, negative = inhibition",[15],-13.3% (inactive)
same,Potency,[2],6.31 µM (active)
same,"activity change, negative = inhibition",[16],-29.9% (inactive)
same,"activity, negative = inhibition",[17],-7.32% (inactive)
same,Potency,[3],> 9.22 µM (inactive)
same,Potency,[4],> 46 µM (inactive)
same,Potency,[5],inactive
same,Potency,[18],inactive
same,outcome,[10],inactive
same,Potency,[11],inactive
same,Potency,[12],inactive
same,Potency,[13],inactive
same,Potency,[14],inactive
COCCn1c(=O)c(-c2ccc(OC)cc2)nc2cnc(Nc3cccc(OC)c3)nc21,Potency,[1],> 11.4 µM (inactive)
same,"activity change, negative = inhibition",[15],-2.99% (inactive)
same,Potency,[2],10 µM (active)
same,"activity change, negative = inhibition",[16],-5.57% (inactive)
same,"activity, negative = inhibition",[17],3.6% (inactive)
same,Potency,[3],> 9.22 µM (inactive)
same,Potency,[4],> 46 µM (inactive)
same,Potency,[5],inactive
same,Potency,[18],inactive
same,Potency,[19],inactive
same,outcome,[10],inactive
same,Potency,[11],inactive
same,Potency,[12],70.6 µM (active)
same,Potency,[13],70.6 µM (active)
same,Potency,[14],inactive
O=C1C=C(O)c2ccccc2C1=O,Potency,[19],inactive
same,"activity change, negative = inhibition",[20],-2.81% (inactive)
same,max response,[20]; [21],-0.646%
same,max response,[20]; [22],-2.25%
same,Potency,[9],50.1 µM (active)
same,outcome,[10],inactive
COc1cccc(-c2ccc3ncnc(NCc4ccccc4OC)c3c2)c1,Potency,[3],> 46 µM (inactive)
same,Potency,[4],> 46 µM (inactive)
same,Potency,[5],inactive
same,Potency,[18],inactive
same,"activity change, negative = inhibition",[20],5.94% (inactive)
same,max response,[20]; [21],-19.3%
same,max response,[20]; [22],-13.1%
same,Potency,[9],inactive
same,outcome,[10],inactive
COC(=O)N1CCC2(CC1)CCN(c1cccc(-c3ccccc3)c1)CC2,Potency,[1],> 11.4 µM (inactive)
same,"activity change, negative = inhibition",[15],-18.3% (inactive)
same,Potency,[2],inactive
same,"activity, negative = inhibition",[17],13% (inactive)
same,Potency,[4],> 46 µM (inactive)
same,Potency,[5],inactive
same,Potency,[18],inactive
same,outcome,[10],inactive
same,Potency,[11],inactive
same,Potency,[12],inactive
same,Potency,[13],inactive
CN(C)c1ncc2nc(-c3ccc(F)cc3)c(=O)n(-c3ccccc3)c2n1,Potency,[1],> 11.4 µM (inactive)
same,"activity change, negative = inhibition",[15],-8.28% (inactive)
same,"activity change, negative = inhibition",[16],20.7% (inactive)
same,"activity, negative = inhibition",[17],28.3% (inactive)
same,Potency,[3],> 9.22 µM (inactive)
same,Potency,[4],> 46 µM (inactive)
same,Potency,[5],inactive
same,Potency,[6],inactive
same,Potency,[8],inactive
same,Potency,[9],inactive
same,outcome,[10],inactive
same,Potency,[11],inactive
same,Potency,[12],inactive
same,Potency,[13],inactive
same,Potency,[14],inactive

# Source: PubChem BioAssay (NCATS)
